# SKKanGAS inh: SKKanGAS growth inhibition; inhibition, % at 7.5 µM; AID 1662; S. pyogenes SKKanGAS, kanamycin growth, BacTiter-Glo, 6 h; 1.3% of 300,000 active;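 active = mean replicate score, as percent of positive control median, at least 50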;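 also: strain carries kanamycin resistance gene driven by streptokinase promoter and grows in 40 µg/ml kanamycin; loss of luminescence reflects streptokinase promoter inhibition or plain growth inhibition; 0% = median of DMSO wells and 100% = positive control at its reference dose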
# PfHsp90 set2: reduces growth (ATP signal) of yeast expressing P. falciparum Hsp90; S. cerevisiae expressing PfHsp90, BacTiter-Glo ATP, 48 h; yeast lacking PDR1 and PDR3 efflux regulators; inhibition, % at 9.4 µM; 0.32% of 310,000 active;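 active = every replicate shows inhibition above about 80%, whatever the replicate mean, limit read from the data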;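 also: 0% = DMSO neutral controls and 100% = 20 µM radicicol positive controls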
# NLRP3 yeast inh: blocks the NALP3 inflammasome reconstituted in yeast | Yeast reconstituted NLRP3/ASC/caspase-1, beta-gal luminescence, 24 h | inhibition, % at 10 µM | 0.39% of 330,000 active;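 active = inhibition of 50% or more; inactive = inhibition below 50%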;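 also: plate controls were induced DMSO wells for no effect and uninduced yeast grown without galactose for full effect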
# TIM10 inh: inhibits growth of TIM10 yeast strain. 1.4% of 330,000 active. inhibition, % at 10 µM. S. cerevisiae TIM10 strain growth, BacTiter-Glo luminescence, 24 h. AID 463195;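 active = inhibition of 40% or more at the single tested concentration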;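 also: wild-type TIM10 isogenic control strain grown at permissive 25 °C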
# tim10-1 inh: tim10-1 yeast growth inhibition; S. cerevisiae tim10-1 ts strain growth, BacTiter-Glo, 24 h; inhibition, % at 20 µM; 2.2% of 330,000 active; AID 463190;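 active = inhibition of at least 40%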;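 also: mutant grown at 25 °C; 0% = DMSO wells with yeast and 100% = wells holding no yeast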
# tim23-1 inh: inhibits growth of tim23-1 mutant yeast. S. cerevisiae tim23-1 growth, BacTiter-Glo luminescence, 24 h. inhibition, % at 20 µM. 1.3% of 330,000 active. AID 463212;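 active = growth inhibition of the mutant yeast at or above 50%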;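 also: temperature-sensitive mutant grown at 25 °C; plate controls were DMSO-treated mutant yeast for no effect and medium wells lacking yeast for full effect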
# Starred values were filed as active, the others as inactive; · = not tested or not shown. Most compounds without a hit are left out; they make up all but 4.6% or so of the library.
SMILES,SKKanGAS inh,PfHsp90 set2,NLRP3 yeast inh,TIM10 inh,tim10-1 inh,tim23-1 inh
Cc1ccc(C(=O)C(C)OC(=O)Cc2n[nH]c(=O)c3ccccc23)cc1 (centres undefined),11,17,9,23,15,-3
CCCCCOc1ccc(/C=C/c2c([N+](=O)[O-])c(=O)n(C)c(=O)n2C)cc1,60*,2,29,16,32,22
COc1ccc(S(=O)(=O)NCC(c2ccc(F)cc2)N2CCN(C)CC2)cc1 (centres undefined),50*,10,11,-5,6,15
N/C(=N\OC(=O)c1ccccc1Cl)c1ccncc1,-3,·,9,14,21,8
CCOc1ccccc1C(=O)NC1CCNCC1,-2,1,9,-6,-15,0
O=C(Cc1csc(NC(=O)Nc2cccc(Cl)c2)n1)NCc1cccnc1,89*,·,16,-6,-11,11
O=c1[nH]c2ccc(Cl)cc2c(-c2ccccc2)c1SC(=S)N1CCOCC1,84*,-15,18,17,24,14
O=c1cc2oc3cc(O)c(O)cc3c(-c3ccccc3[N+](=O)[O-])c-2cc1O,50*,83*,41,11,4,12
O=C(c1ccc(Br)cc1)c1cc2ccc(O)cc2oc1=O,4,-22,9,7,20,20
CC1CCCCN1S(=O)(=O)c1ccc(C(=O)Nc2nnc(-c3ccccc3Cl)o2)cc1 (centres undefined),97*,0,14,37,13,27
Cc1cccc2sc(NNC(=O)c3ccc(S(=O)(=O)N4CCCC(C)C4)cc3)nc12 (centres undefined),91*,-57,·,·,·,·
Cc1cc(C)n(-c2nc(SCC(=O)O)c3c4c(sc3n2)CCCC4)n1,57*,·,6,6,10,6
CCOc1ccccc1OCCCC(=O)Nc1cc(S(=O)(=O)N2CCOCC2)ccc1OC,·,·,22,8,3,6
CCCn1c(NC(=O)C2COc3ccccc3O2)nc2ccccc21 (centres undefined),97*,15,-3,5,4,-15
Clc1ccccc1Cc1noc(CN2CCN(Cc3ccccn3)CC2)n1,4,3,8,6,10,-12
CCc1ccc(NC(=S)N(Cc2ccc(Cl)cc2)Cc2ccc(C(=O)O)cc2)cc1,4,-12,15,6,8,37
COC(=O)n1c(=O)oc2cc(S(=O)(=O)N3CCOCC3)ccc21,10,·,-8,-3,-1,16
COc1cc(/C=N/Nc2ncnc3sc4c(c23)CCC4)ccc1O,70*,1,·,·,·,·
CC(Oc1ccccc1)C(=O)NC1C(=O)N2C1SC(C)(C)C2C(=O)O (centres undefined),106*,16,5,-21,6,14
COc1ccc(-c2nn(-c3ccccc3)cc2/C=C/C(=O)N2CCN(c3ccccn3)CC2)cc1,60*,3,11,32,19,20
O=C(Nc1nc2ccccc2n1CCN1CCOCC1)c1ccc(COc2ccccc2Br)o1,50*,12,10,25,37,39
CC(O/N=C/c1ccc(OC(F)F)cc1)C(=O)Nc1cccc(S(=O)(=O)N2CCOCC2)c1 (centres undefined),13,-25,12,15,27,25
O=C(CSc1nnc(CNC(=O)c2ccc(F)cc2)o1)NCc1ccccc1Cl,51*,4,-3,5,-7,5
COc1ccc(NC(=O)CC(NCc2ccccn2)C(=O)O)cc1 (centres undefined),11,-3,14,12,1,8
CCCCCn1c(-c2ccco2)nc2nc3ccccc3nc21,11,3,26,33,13,40
SMILES,SKKanGAS inh,PfHsp90 set2,NLRP3 yeast inh,TIM10 inh,tim10-1 inh,tim23-1 inh
N=C(N)c1ccc(OCCCCCOc2ccc(C(=N)N)cc2)cc1,108*,-8,34,-22,18,-28
CC(C)C(=O)NC(c1ccccc1)c1cc([N+](=O)[O-])c2cccnc2c1O (centres undefined),84*,-24,11,14,18,8
CCOC(=O)c1cc([N+](=O)[O-])cc([N+](=O)[O-])c1Sc1ncnc2nc[nH]c12,·,107*,·,·,·,·
O=C(NN=Cc1c(F)c(F)c(F)c(F)c1F)c1ccc(NS(=O)(=O)c2cccs2)cc1,·,16,24,-5,3,-7
Cc1cc(Cl)ccc1OCC(=O)NN1C(=O)C2C3C=CC(C3)C2C1=O (centres undefined),-5,28,13,-1,8,36
O=C1CC(Sc2ncccn2)C(=O)N1c1ccccc1 (centres undefined),5,-5,3,10,20,22
Cc1ccc(C(=O)NNc2ncnc3c2cnn3C)cc1,3,5,0,10,0,10
O=C1C=CC2(O[C@H](c3ccccc3)[C@@H](c3ccccc3)O2)[C@H](Sc2ccccc2O)C1,·,113*,·,·,·,·
Cc1cccc(N2CCN(C(=O)c3ccc4nc(N5CCCCC5)sc4c3)CC2)c1C,51*,-17,7,15,3,32
Cc1ccnc(NC(=O)c2cc([N+](=O)[O-])cc([N+](=O)[O-])c2)c1,-2,-42,14,26,13,25
O=C(O)CN1C(=O)/C(=C/c2ccc(SCc3ccccc3)o2)SC1=S,·,-6,·,·,·,·
CC(C)(C)c1nc(SCC(=O)c2ccccc2)c2ccccc2n1,62*,-19,1,10,16,21
CC(=O)Oc1cc2c3c(c1)/C(=C1/SC(=S)NC1=O)C(=O)N3C(C)(C)C=C2C,82*,-7,21,6,26,37
CCCCCCCCCCCC(=O)c1c(O)cccc1O,103*,5,5,-2,34,0
COc1ccccc1Oc1ccc(Oc2ccccc2OC)cc1,-2,-44,10,25,24,21
Oc1c(CN2CCN(c3ccccc3)CC2)cc(Br)c2cccnc12,90*,124*,·,·,·,·
CC1CCN(S(=O)(=O)c2ccc(NC(=O)[C@@H]3CCCN3C(=O)c3cccs3)cc2)CC1,·,4,5,19,16,18
O=C(NCCCN1CCOCC1)C(=O)N/N=C/c1cccc2ccccc12,-7,-18,1,3,-6,10
NCC(=O)Nc1ccc(Cl)cc1C(=O)c1ccc[nH]1,-5,8,15,-29,-16,-9
COc1cccc(NC(=O)c2ccco2)c1,4,3,28,18,6,34

# Source: PubChem BioAssay (several laboratories)
